Experimental data as given in PubChem BioAssay (NCI).
This is part of a sample that, as a whole, favours compounds with a hit. Of some 83,000 tested, about 20% had one in any assay.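 A percent growth of 40 corresponds to 60% growth inhibition; 0 means no net growth; -100 means all cells died. Active threshold: below 10.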 A number with no mark means an inactive call. Calls of active or inactive are those of the source.

tested on: HL-60(TB) leukemia; test: NCI-60 one-dose screen, 48 h (100 = growth as untreated, 0 = no growth, -100 = all killed); conditions: 10 µM unless noted

Question: `COc1cc(/C=N/n2cnc3oc(-c4ccccc4)cc3c2=N)cc(CN2CCCC2)c1O` was tested. Which growth did it give?
Answer: 64.9%

Question: Which growth does the source give for `CC(C)Sc1nc(NC2CC2)c(C#N)c(-c2ccccc2)n1` here?
Answer: 112%

Question: How did the growth turn out when `CC(O)C(NC(=O)C1CCCN1C(=O)CNC(=O)C1CC(=O)NCC(=O)NC(Cc2c[nH]c3ccccc23)C(=O)NC(Cc2ccc(O)cc2)C(=O)NCC(=O)NC(CO)C(=O)NC(CCC(N)=O)C(=O)NC(Cc2c[nH]c3ccccc23)C(=O)N1)C(=O)NCC(=O)NC(CCC(N)=O)C(=O)NC(CCCNC(=N)N)C(=O)NC(CC(=O)O)C(=O)O` (stereo unspecified) was run?
Answer: 99.7%

Question: With `Cc1cn(-c2cc(NC(=O)c3cncc(C#Cc4cnc5ccc(O[C@@H]6CCOC6)nn45)c3)cc(C(F)(F)F)c2)cn1` as the compound, how does the growth read?
Answer: -32.6% (active)

Question: How did the growth turn out when `CCCCCCNC(=O)Oc1ccc(/C(=C(/C)c2ccccc2)c2ccc(OCCN3CCCCCC3)cc2)cc1` was run?
Answer: -39.6% (active)

Question: Which growth does the source give for `O=S(=O)(NCCNc1nccc(-n2cnc3ccccc32)n1)c1ccc(Br)cc1` here?
Answer: 114%

Question: `Cc1ccc(C2=NN(C)C(=O)C3(CCCC3)C2)cc1` was tested. Which growth did it give?
Answer: 77.8%

Question: `CCN1C(=S)N(CC)C2C1N=C(SC)N2/N=C/C=C/c1ccccc1[N+](=O)[O-]` (stereo unspecified) was tested. Which growth did it give?
Answer: 84.3%

Question: How did the growth turn out when `COC(=O)C1CCCN(S(=O)(=O)/N=C2\NC(=O)NC2=C(Cl)Cl)C1` (stereo unspecified) was run?
Answer: 73.6%

Question: Which growth does the source give for `COc1ccc2c(c1)Oc1nc(N)c(C#N)c(N)c1C2Sc1ccc(C)cc1` (stereo unspecified) here?
Answer: -22.3% (active)

Question: `Cc1cc(O)c(=O)cc2c1C[C@H]1CC(C)(C)/C=C/C[C@]3(C)Oc4cc(=O)c(O)cc(C)c4C[C@H]3C[C@H](O)[C@@]1(C)O2` was tested. Which growth did it give?
Answer: -31.8% (active)
